This is part of a sample that, as a whole, favours compounds with a hit. Of some 83,000 tested, about 20% had one in any assay.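 Growth was measured after 48 h exposure to one concentration of compound in 96-well plates. Values under 10 count as active.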 The source made the active and inactive calls.
Tests used:
Assay in all cases: NCI-60 one-dose screen, 48 h (100 = growth as untreated, 0 = no growth, -100 = all killed)
[1] = test system: SR leukemia; settings: 10 µM
[2] = test system: RPMI-8226 leukemia; settings: 10 µM
[3] = test system: OVCAR-8 ovarian; settings: 10 µM
[4] = test system: OVCAR-5 ovarian; settings: 10 µM
[5] = test system: OVCAR-4 ovarian; settings: 10 µM
[6] = test system: SK-OV-3 ovarian; settings: 10 µM
[7] = test system: IGROV1 ovarian; settings: 10 µM
[8] = test system: OVCAR-3 ovarian; settings: 10 µM
[9] = test system: HS 578T breast; settings: 10 µM
[10] = test system: NCI/ADR-RES ovarian; settings: 10 µM
[11] = test system: T-47D breast; settings: 10 µM
[12] = test system: BT-549 breast; settings: 10 µM
[13] = test system: MDA-MB-435 melanoma; settings: 10 µM
[14] = test system: SW-620 colon; settings: 10 µM
[15] = test system: MCF7 breast; settings: 10 µM unless noted
[16] = test system: HCT-116 colon; settings: 10 µM
[17] = test system: HCC-2998 colon; settings: 10 µM
[18] = test system: KM12 colon; settings: 10 µM

Measured: growth

Cc1cc(O)ccc1O
inactive: [1] 104% | [2] 59.5% | [3] 104% | [4] 116% | [5] 98.5% | [6] 112% | [7] 114% | [8] 110% | [9] 103% | [10] 96.5% | [11] 101% | [12] 83.5% | [13] 97.7% | [14] 117% | [15] 94.7% | [16] 96.4% | [17] 121% | [18] 105%

O=[N+]([O-])c1ccc(N=Nc2ccccc2)cc1
inactive: [1] 97.9% | [2] 98% | [3] 104% | [4] 97.7% | [5] 107% | [6] 113% | [7] 89.8% | [8] 107% | [9] 119% | [10] 94.8% | [11] 87.4% | [12] 87.2% | [13] 110% | [14] 115% | [15] 109% | [16] 97.1% | [17] 104% | [18] 96.2%

COC1=CC(=O)c2nc(Cl)ccc2C1=O
inactive: [4] 11.6% | [6] 89.4% | [7] 20.4% | [9] 74.7% | [12] 106% | [17] 100% | [18] 91.3%
active: [1] 5.55% | [2] 3.41% | [3] 7.95% | [5] -97% | [8] -2.3% | [10] 5.5% | [11] -38.7% | [13] -42.1% | [14] -59.8% | [15] -56.8% | [16] -32.7%

CNC(=O)c1ccccc1CC1(O)c2ccccc2Oc2ccccc21
active: [1] 8.48% | [13] -51.3%
inactive: [2] 70.5% | [3] 74.4% | [4] 80.4% | [5] 83.6% | [6] 73.7% | [7] 43% | [8] 24.7% | [9] 63.5% | [10] 29% | [11] 49.4% | [12] 65% | [14] 29.2% | [15] 25.6% | [16] 32.4% | [17] 80.9% | [18] 34.5%

Cc1cc(C(C)(C)C)cc(C)c1Br
inactive: [1] 84.9% | [2] 95.1% | [3] 111% | [4] 105% | [5] 115% | [6] 108% | [7] 112% | [8] 120% | [9] 99.6% | [10] 111% | [11] 115% | [12] 104% | [13] 110% | [14] 104% | [15] 103% | [16] 97.6% | [17] 99.4% | [18] 105%

O=[N+]([O-])c1ccc(-c2ncc(-c3ccc(Br)cc3)o2)cc1
inactive: [1] 124% | [2] 78.8% | [3] 109% | [4] 105% | [5] 97.3% | [6] 112% | [7] 100% | [8] 129% | [9] 129% | [10] 104% | [11] 94.7% | [12] 113% | [13] 108% | [14] 93.5% | [15] 87.4% | [16] 91.4% | [17] 88.2% | [18] 119%

CC(C)CCOC(=O)c1ccccc1
inactive: [1] 107% | [2] 118% | [3] 99.4% | [4] 105% | [5] 107% | [6] 104% | [7] 102% | [8] 107% | [9] 105% | [10] 107% | [11] 99.5% | [12] 102% | [13] 106% | [14] 108% | [15] 99.7% | [16] 103% | [17] 110% | [18] 106%

O=c1cc(-c2ccccc2)[nH]c2c1CCCC2
inactive: [1] 30.5% | [2] 21.3% | [3] 39.7% | [4] 39.3% | [5] 49.8% | [6] 25.8% | [7] 44.3% | [8] 15.9% | [9] 16.3% | [11] 22.8% | [12] 53.7% | [14] 24.2% | [15] 17.2% | [16] 27.9% | [17] 40% | [18] 26.3%
active: [10] -40.8% | [13] -12.9%

COCCOCCCl
inactive: [1] 108% | [2] 115% | [3] 110% | [4] 106% | [5] 105% | [6] 109% | [7] 116% | [8] 111% | [9] 102% | [10] 109% | [11] 98.1% | [12] 107% | [13] 106% | [14] 101% | [15] 100% | [16] 99.7% | [17] 101% | [18] 107%

Cc1ccc(CCCC(=O)O)c(C)c1
inactive: [1] 96.7% | [2] 97.8% | [3] 97.4% | [4] 94.5% | [5] 97.6% | [6] 97.7% | [7] 108% | [8] 108% | [9] 108% | [10] 107% | [11] 95.2% | [12] 101% | [13] 100% | [14] 99.7% | [15] 105% | [16] 103% | [17] 118% | [18] 107%
